Screen size: about 300,000 compounds; about 65 (0.02%) were called active. This is one part of a sample in which actives are shown more often than they occur.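 How the source made its calls: active means lowest replicate activity score at least 50, where 100 means six control SD above control mean; inconclusive means lowest score under 50 but half or more replicates reach 50; inactive means the rest.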
Assay: perturbers of mRNA poly(A) processing – luminescence, S. cerevisiae, primary screen (AID 1875);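 further: yeast exposed to compound for 9 h at 30 °C; higher score means more reporter readthrough which indicates perturbed polyadenylation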
Details: S. cerevisiae SKY197-pL101 polyadenylation reporter, beta-gal luminescence; at 12 µM; hits give high values; efflux-impaired pdr1/pdr3 knockout yeast; score 100 = 6 SD above DMSO

Activity score, inactive:
N#C/C=C\Oc1ccc(Cl)cc1N -86.8%
O=C1c2ccccc2C(=O)N1Cc1cc(-c2ccccc2Cl)no1 16.1%
O=C(NCc1ccccc1Cl)NC(=O)c1csc([N+](=O)[O-])c1 8.38%
O=C(NC1CC1)C(Cc1ccccc1)NS(=O)(=O)c1ccccc1F (stereo not given) 2.29%
Cc1ccc(NN=Nc2nc3c([nH]2)c(=O)n(C)c(=O)n3C)cc1 15.9%
Cc1nnc(SC(C)C(=O)Nc2ccc(S(=O)(=O)NC3CCCCC3)cc2)s1 (stereo not given) -4.69%
Cc1ccc(Cl)cc1N1CCN(C(=O)c2cccc3c(=O)c(C)c(-c4ccccc4)oc23)CC1 5.32%
CC(=O)NC(Cc1ccc(F)c(F)c1)C(=O)NC1CCN(c2nnnn2-c2ccccc2)CC1 (stereo not given) -5.96%
COc1cccc(CNS(=O)(=O)c2cc3c(cc2C)n(C)c(=O)c(=O)n3C)c1 -4.51%
Cc1cc(C)c(OCC(=O)N(Cc2cccs2)C2CCS(=O)(=O)C2)c(C)c1 (stereo not given) 21.1%
COc1cccc2cc(C(C)N(CCCN3CCOCC3)C(=O)Nc3ccc(Cl)cc3)oc12 (stereo not given) -8.58%
CC(C)c1ccc(NC(=O)[C@@H](NC(=O)N2CC(=O)Nc3ccccc32)C(C)C)cc1 8.86%
O=C(Cc1ccccc1)Nc1c(Cl)ccc2nsnc12 16.1%
C=CCN1C(=O)C2(OCCCO2)c2cccc(Cl)c21 -10.9%
CN(C)Cc1ccccc1C1(O)c2ccccc2CSc2ccccc21 (stereo not given) -2.69%
Cc1ccc(-n2nc(N)c3c(=O)oc(N(C)C)nc32)cc1 -13.9%
O=C(NCCS(=O)(=O)N1CCN(c2ccccc2F)CC1)c1ccc(Br)o1 1.43%
Nc1c(C(=O)c2cccs2)sc2nsc(SCCN3CCCCC3)c12 -10.6%
CCn1c(CC(=O)Nc2ccccc2C)nnc1SCC(=O)NC1=NCCS1 -11.9%
Cc1c(Nc2nc3ccccc3nc2NS(=O)(=O)c2cccs2)c(=O)n(-c2ccccc2)n1C -9.51%
Cc1ccccc1N1C(=O)C(Oc2ccc(Cl)cc2)C1CNCC1CCCO1 (stereo not given) -13.7%
Cc1ccc(NC(=O)CSCC(=O)Nc2sccc2C#N)cc1 11.2%
COc1ccc(S(=O)(=O)c2c[nH]c(=S)[nH]c2=O)cc1Cl 11.8%
COc1ccc(N2CCN(CCNC(=O)Nc3cc(Cl)ccc3Cl)CC2)cc1 -1.83%
CCOc1ccc2sc(NS(=O)(=O)c3ccc(N)cc3)nc2c1 -8.96%
Cc1ccc(CS(=O)(=O)CCC(=O)NCc2ccc(F)cc2)cc1 -0.106%
O=C(NCc1ccccc1)C(c1cccnc1)N(C(=O)c1csnn1)c1ccc(F)cc1 (stereo not given) 5.05%
CC1CCN(CCCn2c(SCC(=O)NC3CCCC3)nc3ccccc3c2=O)CC1 -3.59%
CC(C)c1ccc(OCC(O)CN2CCN(c3ccccn3)CC2)cc1 (stereo not given) -11.9%
Cn1ncc(N2CCN(S(=O)(=O)c3ccc(Br)cc3)CC2)c(Cl)c1=O 13.7%
Brc1ccccc1/C=N/Nc1nc2ccccc2o1 -16.6%
Cc1ccc(NC(=O)CN2CCc3ccccc3C2)cc1C -2.27%
Cc1ccc(CNC(=O)C2CCN(S(=O)(=O)c3ccc4nc5c(c(C(=O)O)c4c3)CC(C)CC5)CC2)cc1 (stereo not given) -6.73%
CC1(C)CCSC(/C=C/c2ccccc2)=N1 6.99%
O=C1C2C3C=CC(C3)C2C(=O)N1c1ccc(S(=O)(=O)Nc2nccs2)cc1 (stereo not given) -1.69%
FC(F)(F)c1cc(C(F)(F)F)c2ccc(N3CCN(c4ccccc4)CC3)nc2n1 -28.1%
Cc1cc(C)nc(NS(=O)(=O)c2ccc(N/C=C\C(=O)c3cccs3)cc2)n1 -11%
CCOC(=O)c1nn(-c2ccccc2F)c2nc(Nc3ccccc3)cc(=O)n12 -12.8%
COC(=O)Nc1ccc(S(=O)(=O)N(C)CC(F)(F)C(F)F)cc1 3.96%
CC(=O)N1C(=O)/C(=C2\SC(=S)N(NC(=O)c3ccc(O)cc3)C2=O)c2ccccc21 -6.71%
COC(=O)c1ccccc1NC(=O)CN(Cc1ccc(Cl)cc1)S(C)(=O)=O -7.02%
CCOc1ccc(C2c3[nH]c4ccccc4c3CCN2Cc2cccn2-c2ncccn2)cc1 (stereo not given) 0.986%
COc1cc(NS(=O)(=O)c2ccc(NC(=O)c3ccc([N+](=O)[O-])cc3)cc2)ncn1 -0.0482%
COc1ccccc1OCc1ccc(C(=O)NC(C)c2ccccc2)o1 (stereo not given) 9.72%
COc1ccc([N+](=O)[O-])cc1N(CC(O)CN(CC(C)C)CC(C)C)S(=O)(=O)c1ccc(C)cc1 (stereo not given) 12.6%
COc1ccc(/C=N/Nc2nc(-c3ccc(C)cc3)c(C#N)c(=O)[nH]2)cc1 -16.1%
CN(C)Cc1c(O)ccc2c(=O)c(-c3ccccc3Cl)coc12 8.63%
Cc1ccc(NS(=O)(=O)c2ccc(C(C)(C)C)cc2)cn1 -9.91%
COCCCNC(NC(=O)c1ccc(C)cc1)C(Cl)(Cl)Cl (stereo not given) 8.69%
Cc1ccc(C)c(N2CCN(C(=O)CCCCCn3c(=S)[nH]c4ccc(N5CCOCC5)cc4c3=O)CC2)c1 13.3%
COc1ccc2oc(=N)c(C(=O)Nc3ccc(Br)cc3)cc2c1 0.299%
COc1cc(NC(=O)c2ccc(CNc3c(N4CCCC4)c(=O)c3=O)cc2)cc(OC)c1OC 19.5%
CC(=O)c1ccc(S(=O)(=O)N2CCN(c3nc4c(C)c(C)ccc4cc3C#N)CC2)cc1 13.6%
O=C1N(Cc2ccc3c(c2)OCO3)c2ccccc2C1(O)c1c[nH]c2ccccc12 (stereo not given) -1.62%
O=C(c1[nH]ncc1-c1ccc(Cl)cc1)C1CO1 (stereo not given) 19.5%
O=C(C1CCN(c2nnc(-n3cccc3)s2)CC1)N1CCc2ccccc2C1 9.11%
COCCNC(=S)N1CCN(C)CC1 -14.8%
N#Cc1ccc(S(=O)(=O)NCC(=O)OCC(=O)NCCc2ccccc2)cc1 3.63%
O=C(CCCCCn1c(=S)[nH]c2ccsc2c1=O)NC1CCCCC1 -14.5%
O=[N+]([O-])c1cc(C(F)(F)F)ccc1NCCc1ccncc1 -17.4%
COc1ccc(-c2nn(-c3ccccc3)cc2CN2CCCO2)c(F)c1 0.939%
CN(C)C(=O)c1ccc(NC(=O)c2ccccc2-c2ccccc2)cc1 -1.15%
CC(=O)Nc1ccc(NC(=O)[C@@H](NC(=O)c2cccc(C)c2)C(C)C)cc1 -9.42%
COc1ccc(CNC(=O)c2ccc(Br)s2)cc1OC 6.38%
COc1ccc2c(c1)N(C)/C(=C1/SC(=S)N(NC(C)=O)C1=O)S2 -0.22%
O=C(NC(Cc1ccccc1)C(=O)N1CCCC(C(F)(F)F)C1)c1ccccc1 (stereo not given) 5.98%
CC(=O)Nc1cccc(OCC(=O)/C=C2\N(C)c3ccccc3C2(C)C)c1 -11.1%
COc1cccc(NC(=O)CC(c2ccc(OC(C)C)cc2)c2ccccc2OC)c1 (stereo not given) 10.2%
CCCCn1c(N)c(N(CCOC)C(=O)c2oc3ccc(OC)cc3c2C)c(=O)[nH]c1=O -1.46%
Cc1ccc(N(Cc2cc(=O)[nH]c3ccccc23)C(=O)CCl)cc1 29.9%
COc1ccc(N2CCN(CCNC(=O)c3nnc(Cc4c(F)cccc4Cl)o3)CC2)cc1 -12.7%
N/C(=N\S(=O)(=O)c1cc(C(F)(F)F)cc(C(F)(F)F)c1)c1cccs1 23.1%
COc1ccc(NC(=O)C/C(C)=N/NC(=O)c2cnccn2)cc1Cl 4.46%
COc1cc(NC(=O)c2cncc(-c3ccc(C#N)cc3)c2)cc(C(=O)Nc2cccc(C(F)(F)F)c2)c1 -7.7%
CC(C)CCNC(=O)c1cccnc1Sc1ccccc1 -10.2%
Cc1c(S(=O)(=O)N2CC(C)CC(C)C2)c(=O)n(C)c(=O)n1C (stereo not given) 11.6%
O=C(O)CCCn1cc(NC(=O)COc2cccc(Cl)c2)cn1 -6.55%
O=C1OCC2=C1C(c1ccccc1)CC(=O)N2c1cccc(F)c1 (stereo not given) 19.6%
O=C(O)Cn1c(Cc2ccccc2)nc2ccccc21 -5.1%
O=C(CCc1nnc(Cc2ccc3c(c2)OCO3)o1)NCCc1ccccc1Cl 6.46%
COC(=O)c1ccc(SCc2ccccc2)nc1 5.84%
CC1CC(NC(=O)/C(C#N)=C/c2ccc[nH]2)CC(C)(C)C1 (stereo not given) -5.8%
COc1ccccc1N1CCN(S(=O)(=O)c2ccc3c(c2)NC(=O)CS3)CC1 9.75%
CCC(Cc1ccccc1)NC(=O)C1CCCCC1 (stereo not given) 15.5%
C#CCOCCOCCOCCNc1nc(N2CCN(C(=O)C([C@@H](C)CC)n3cc(C(N)COC(=O)C(F)(F)F)nn3)CC2)nc(N2CCN(C(=O)[C@H](CCCCN)n3cc(C(N)CC(C)C)nn3)CC2)n1 (stereo not given in full) -6.03%
O=c1[nH]cnc(O)c1C(c1ccc(F)cc1)c1c(O)nc[nH]c1=O -1.62%
COc1ccc(-n2c(O)c(C=NCC(c3ccco3)N3CCCC3)c3ccccc3c2=O)cc1OC (stereo not given) 6.18%
CCOC(=O)N1CCN(CC(=O)n2c(C)c(C)c3ccccc32)CC1 -9.64%
CCCC[C@@H]1CN=C(N)N1CCCC 6.9%
N#CCSc1nc2ccc(N3CCOCC3)cc2c(=O)n1CCc1ccccc1 -15.9%
